Results from PubChem BioAssay (Tox21).
Records with an inconclusive call do not appear. Activity calls are given as the source filed them. Calls come from the whole dose curve; as a rule, active = well fitted activation curve with a large enough effect in the repeat runs; inconclusive = weak or mixed curves; inactive = flat fitted curve, though single readings scatter.

Test: Caspase-3/7 induction in HepG2 cells by small molecules, qHTS assay (AID 1346978); note: nearly all actives have a fitted effect of over 15% in size
Settings: HepG2 caspase-3/7 activation, Caspase-Glo luminescence, 17 h; series mostly up to 92.4 µM; caspase activation: at the top concentration
Description: National Center for Advancing Translational Sciences [NCATS] NIH Chemical Genomics Center [NCGC] U.S. Environmental Protection Agency [EPA] National Institutes of Environmental Health Sciences [NIEHS] National Toxicology Program [NTP] Assay overview: Apoptosis is a process of programmed cell death and plays a central role in the development of multicellular organisms. It is a highly regulated process and induces cell death by activating caspases, which are the members of cysteine aspartic acid-specific protease (caspase) family. Caspases involved in apoptosis are classified by their mechanism of action as initiator caspases (caspase-2, -8, -9 and -10) and executioner caspases (caspase-3, -6, and -7). Inhibition of apoptosis results in number of cancers, autoimmune diseases, inflammatory diseases and viral infection. To identify small molecule compounds that induce apoptosis, a homogeneous, luminescent Caspase-Glo 3/7 assay was used. Wild type HepG2 cells were used to screen Tox21 libraries for identifying caspase-3/7 activity inducers.
Assay Protocol Summary: HepG2 cells were dispensed at 2,000 per well in 5uL of culture medium into white solid bottom 1536-well plates (Corning Life Sciences, Corning, NY) using a Multidrop Combi (Thermo Scientific, Waltham, MA) dispenser. The assay plates were incubated at 37 C and 5% CO2 for 5hr, and then 23nL of compounds dissolved in DMSO and positive control were transferred using a Pintool station (Wako, San Diego, CA). The assay plates were incubated at 37C and 5% CO2 for 17hr. For caspase-3/7 activity read, 4uL of Caspase-Glo 3/7 reagent (Promega Corporation, Madison, WI) was added to each well of the assay plates using Flying Reagent Dispenser (FRD, Aurora Discovery, San Diego, CA) and incubated the assay plates at room temperature for 30min. The luminescence signal was quantified using a ViewLux plate reader (Perkin Elmer, Shelton, CT).
% is set by controls: 0 for no effect and ±100 for the full control effect; potency is the fitted concentration of half-maximal effect.

| Compound | caspase activation | Potency |
| --- | --- | --- |
| CN(C/C=C/C#CC(C)(C)C)Cc1cccc2ccccc12 | -0.245% [at 42.5 µM] (inactive) | – |
| N=C1C=CC(=C(c2ccc(N)cc2)c2ccc(N)cc2)C=C1 | -9.61% (inactive) | – |
| Oc1ccc(Cl)cc1Sc1cc(Cl)ccc1O | -3.86% [at 42.5 µM] (inactive) | – |
| N#CSc1ccc(N)c([N+](=O)[O-])c1 | -5.79% (inactive) | – |
| CCCCCCCCCCC=O | -0.0711% (inactive) | – |
| Cc1[nH]nc2c1N=C(c1ccccc1Cl)c1cc([N+](=O)[O-])ccc1N2 | – | 17.2 µM (active) |
| Oc1ccc2c(c1)-c1ccccc1C2 | 4.01% (inactive) | – |
| CCOC(=O)/C=C(C)/C=C/C=C(C)/C=C/c1c(C)cc(OC)c(C)c1C | 0.394% [at 42.5 µM] (inactive) | – |
| CCCCCCCC/C=C\CCCCCCCCOCCO | 12.9% (inactive) | – |
| COc1c(C)c2c(c(O)c1C/C=C(\C)CCC(=O)O)C(=O)OC2 | -0.337% [at 42.5 µM] (inactive) | – |
| CCC(C)Nc1ccc(NC(C)CC)cc1 (stereo not given) | -14.7% (inactive) | – |
| CCC(CN)=C(c1ccccc1)c1ccccc1 | 2.3% [at 42.5 µM] (inactive) | – |
| CCc1cc(Cc2cc(CC)cc(C(C)(C)C)c2O)c(O)c(C(C)(C)C)c1 | – | 68.6 µM (active) |
| CCCCCCCC/C=C/CCCCCCCC1=NCCN1CCO | – | 43.3 µM (active) |
| CCC(Cl)C(Cl)C(Cl)CC(Cl)C(Cl)C(C)Cl (stereo not given) | -2.73% (inactive) | – |
| CCCCCCCCCCCCCCCCCC[N+](C)(C)C | -4.16% (inactive) | – |
| Nc1nc2ccccc2n1Cc1ccc(F)cc1 | -0.42% [at 42.5 µM] (inactive) | – |
| CC(C)(C)CC(C)(C)c1ccc(O)c(Cc2ccc(Cl)cc2Cl)c1 | – | 26.6 µM (active) |
| CC(=O)N1CCN(c2ccc(OC[C@H]3CO[C@](Cn4ccnc4)(c4ccc(Cl)cc4Cl)O3)cc2)CC1 | – | 68.6 µM (active) |
| CC(NN)c1ccccc1 (stereo not given) | -0.345% [at 19 µM] (inactive) | – |

| Compound | caspase activation | Potency |
| --- | --- | --- |
| CC[C@@]1(O)C(=O)OCc2c1cc1n(c2=O)Cc2c-1nc1ccccc1c2/C=N/OC(C)(C)C | – | 0.335 µM (active) |
| Cc1cc(O)c(C(C)(C)C)cc1C(C)(C)C | – | 61.1 µM (active) |
| O=C(OCC(COC(=O)c1ccccc1)(COC(=O)c1ccccc1)COC(=O)c1ccccc1)c1ccccc1 | -0.878% (inactive) | – |
| CCCCc1oc2ccc(NS(C)(=O)=O)cc2c1C(=O)c1ccc(OCCCN(CCCC)CCCC)cc1 | – | 18.8 µM (active) |
| CCCCCCCCCCCCCCCC(=O)OC[C@H](O)[C@H]1OC(=O)C(O)=C1O | -0.666% (inactive) | – |
| O=C(Nc1ccc(Oc2ccc(Cl)cc2)c(Cl)c1)c1cc(I)cc(I)c1O | -6.11% [at 42.5 µM] (inactive) | – |
| Cc1ccc(-n2nc(C(C)(C)C)cc2NC(=O)Nc2ccc(OCCN3CCOCC3)c3ccccc23)cc1 | -1.46% [at 42.5 µM] (inactive) | – |
| CC(C)n1nc(-c2cc3cc(O)ccc3[nH]2)c2c(N)ncnc21 | – | 29.8 µM (active) |
| CCCCCCCCCOC(=O)c1ccc(O)cc1 | – | 53.7 µM (active) |
| N=C1N=C(N)c2cc3ccccc3cc21 | – | 45.8 µM (active) |
| CCCCCCCCNC(C)C(O)c1ccc(SC(C)C)cc1 (stereo not given) | – | 21.1 µM (active) |
| Cc1cccc(S(=O)(=O)O)c1C | -0.872% (inactive) | – |
| CCN1/C(=C/C=C/c2sc3ccccc3[n+]2CC)Sc2ccccc21 | -8.48% [at 19 µM] (inactive) | – |
| Oc1ccc(N=Nc2ccccc2)cc1 | -17.5% (inactive) | – |
| CCCC1O[C@@H]2C[C@H]3[C@@H]4CCC5=CC(=O)C=C[C@]5(C)[C@H]4[C@@H](O)C[C@]3(C)[C@]2(C(=O)CO)O1 (stereo not given in full) | – | inactive |
| C1CCCC1 | -1.69% (inactive) | – |
| O=C(N/N=C/c1ccccc1O)c1ccncc1 | 0.123% [at 42.5 µM] (inactive) | – |
| CN(C)c1ccc(SC#N)cc1 | 0.542% (inactive) | – |
| CC(C)(C)C(=O)OCOC(=O)[C@@H]1N2C(=O)[C@@H](NC(=O)[C@H](N)c3ccccc3)[C@H]2SC1(C)C | 0.107% [at 42.5 µM] (inactive) | – |
| Fc1ccc(C(c2ccc(F)cc2)N2CCN(C/C=C/c3ccccc3)CC2)cc1 | -0.783% [at 42.5 µM] (inactive) | – |
